Pf growth 48h: P. falciparum growth inhibition at 48 hours (one generation); P. falciparum luciferase growth in erythrocytes, 48 h; Potency, µM (highest dose often 28.7 µM), hits mostly inhibitors; 310,000 compounds, 5.9% hits; AID 504832
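A one-generation exposure of luciferase-tagged malaria parasites in RPMI 1640/Albumax erythrocyte culture, 37 C and 5% CO2. Inhibition is inferred from decreased luminescence after adding detection reagent.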
Shiga inhibitor: inhibitors of Shiga toxin in Vero cells. 290,000 compounds, 9.2% hits. inhibition, % at 38.7 µM. Vero cells, Shiga toxin protein synthesis inhibition reporter; in the data active = inhibition mostly above about 28%, no sharp cut-off; inactive = mostly below about 43%
CHX counter: counter-screen hit for Shiga toxin inhibitors, cycloheximide. cell reporter, cycloheximide protein synthesis inhibition counterscreen. max response, %. 300,000 compounds, 12% hits. AID 2314; in the data active = max response mostly above about 13%, no sharp cut-off; inactive = mostly below about 14%; note: read at 38.3 µM for the half of the compounds with a filed dose
Pf growth 96h: inhibits malaria parasite growth, 96 h. P. falciparum luciferase reporter growth, 96 h. Potency, µM (titrated, usually from 28.7 µM), usual class: inhibitors. 320,000 compounds, 6.9% hits. AID 504834
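Parasite growth measured via integrated firefly luciferase reporter in P. falciparum. Infected erythrocytes at 2% hematocrit, 0.05% parasitemia final were treated 96 hours at 37 C under 5% CO2, and luminescence was read.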
Numbers stand for hits; i = inactive; ? = inconclusive; nt = not tested or not shown. The list is not random: actives were taken first. Their share in the collection is about 21%. Unless noted, calls come from the whole dose curve; as a rule, active = well fitted inhibition curve with a large enough effect; inconclusive = small, poorly fitted or top-dose-only effect, or another doubt; inactive = no such curve, though single readings can be large or run the other way.

SMILES | Pf growth 48h | Shiga inhibitor | CHX counter | Pf growth 96h
CCN(CC)S(=O)(=O)c1ccc(C)c(NC(=O)CNCCN(C(C)C)C(C)C)c1 | i | i | i | i
Cn1c(NCc2ccco2)nc2ccccc21 | i | i | 12 | i
C/C(=N\NC(=O)c1c[nH]c2ccccc12)c1ccco1 | nt | 61 | 71 | i
CC(=O)SC[C@@H](Cc1ccccc1)C(=O)NCC(=O)OCc1ccccc1 | i | nt | nt | i
Cc1cc(C(=O)CSc2nnc(-c3cccs3)o2)c(C)n1-c1ccccc1 | i | 77 | 12 | ?
O=C(CNCCc1ccccc1)N1CCc2ccccc2C1 | i | i | i | i
COc1ccc(-c2nc(-c3ccc(O)cc3O)cs2)cc1OC | i | 55 | 30 | ?
O=C(CC1C(=O)NCCN1Cc1ccc(-c2ccccc2)cc1)NCCCn1ccnc1 (stereo not drawn) | i | i | i | i
COc1ccc(CNc2nc(NCc3ccc(OC)cc3)n(C(=O)c3ccncc3)n2)cc1 | i | i | i | i
c1ccc(Nc2nc3ccccc3[nH]2)nc1 | ? | 86 | 70 | ?
COc1ccc(CCNS(=O)(=O)c2ccc(-c3ccc(=O)[nH]n3)o2)cc1OC | i | i | i | ?
Oc1c(C=NCc2ccccc2)sc2ccccc12 | i | 91 | 28 | i
CCNC(=O)CC1C(=O)N(c2ccc(C)cc2)C(=O)N1CCC(C)C (stereo not drawn) | i | i | i | 12µM
COc1ccccc1NC(=O)CSCc1ccc([N+](=O)[O-])cc1 | i | i | i | i
O=C(NNC(=S)Nc1ccccc1)c1cc(-c2cccnc2)nc2ccccc12 | ? | i | i | 1.17µM
O=C(COC(=O)c1c(F)cccc1F)c1ccc[nH]1 | ? | 82 | 38 | i
c1cncc(-c2nc(NCC3COc4ccccc4O3)c3ccccc3n2)c1 (stereo not drawn) | nt | i | i | 8.3µM
O=C(NC(=S)Nc1nc2c(s1)CCCC2)c1ccc(C(=O)c2ccccc2)cc1 | i | i | i | i
CCOC(=O)c1cnn(-c2ccccc2)c1-n1cccc1C(=O)C(=O)Nc1ccccc1 | i | 43.1 | 21.3 | i
CN(C)C(=O)c1ccc(NC(=O)COC(=O)/C=C/c2cccs2)cc1 | i | nt | nt | i
COC(=O)c1ccc(-c2noc(CN3C[C@H]4CC[C@H]3C4)n2)cc1 | i | i | 19 | ?
CCOc1ccc(OCCOC(=O)CN2C(=O)NC3(CCCC3)C2=O)cc1 | i | nt | nt | i
COc1cc(-c2noc(C)c2-c2ccc3[nH]ccc3c2)cc(OC)c1OC | ? | i | i | 10.4µM
c1ccc(-n2ncc3c(NCc4cccs4)ncnc32)cc1 | i | 52 | 51 | i
CCc1ccc(S(=O)(=O)NCc2csc(C)n2)cc1 | i | i | i | i
SMILES | Pf growth 48h | Shiga inhibitor | CHX counter | Pf growth 96h
CCC(=O)N=c1ccn(C2=Nc3ccccc3NC2=C(C#N)C#N)cc1 | i | i | i | i
CCCN1C=CC(=C/C=C(\C#N)C(=O)OCC)C=C1 | i | 93 | 28 | i
CC(=O)c1c(C)nn(CC(=O)NC2CCCN(Cc3ccc(CC(C)C)cc3)C2)c1C (stereo not drawn) | i | i | i | ?
S=C(NCc1ccccc1)NNc1nc2ccccc2[nH]1 | ? | i | i | ?
Cc1ccc2cc3cc(C(=O)N4CCN(Cc5ccccc5)CC4)sc3nc2c1 | nt | i | i | i
COC(=O)CSCC(=O)Nc1nnc(-c2cccc(C)c2)s1 | i | i | i | i
O=C(NCc1cccc(Cl)c1)NCc1cccc(Cl)c1 | i | i | i | i
CC(NC(=O)C(C)(C)C)C(c1cccs1)N1CCOCC1 (stereo not drawn) | i | i | i | i
Cc1cc(C(=O)COC(=O)CC2Sc3ccccc3NC2=O)c(C)n1-c1ccc(Br)cc1 (stereo not drawn) | i | i | i | ?
CCOC(=O)c1nc(C)n(-c2cc(Cl)ccc2Cl)n1 | i | i | i | i
Cn1c(Cc2cccs2)nnc1SCc1nc2ccccc2[nH]1 | i | i | i | i
CCCc1sc(N/N=C/c2ccccn2)nc1-c1ccc(F)cc1 | 2.62µM | 52.4 | 25.2 | i
O=C(N/N=C\c1ccc(OC(=O)c2ccco2)cc1)c1ccc(Cl)cc1 | i | i | i | i
CCCc1cc(C(=O)Nc2cc(OC)ccc2OC)cs1 | i | 30.3 | 17.8 | i

From PubChem BioAssay
